Experimental data as given in PubChem BioAssay.
Active and inactive are the calls of the source.

Assays:
Albumin (Bos taurus) = Albumin (Bos taurus) (UniProt P02769); test: compounds binding labelled BSA control protein – biochemical, small-molecule microarray, Alexa647 label, 635/667 nm fluorescence, artefact control for SMM control protein annotation, profiling panel (AID 1118); conditions: BSA-A647 binding, fluorescence 635 nm, higher = more signal;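 note: score merges 667 nm emission intensity and signal-to-noise per printed compound spot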
[1] = probe aXIP binding to arrayed compounds – biochemical, NeuroSMM set, 635/667 nm fluorescence, primary screen (AID 1119); conditions: small-molecule microarray, higher = more signal, called active from +8 up or from −8 down;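 note: probe is the protein aXip251-270 applied at 1 µg/mL to compound-printed slides; binding of probe to printed compounds measured as 667 nm fluorescence plus signal to noise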
[2] = probe aNOTCH3 binding on compound microarray – biochemical, small-molecule microarray, 635/667 nm fluorescence, primary screen (AID 1120); conditions: higher = more signal;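 note: probe is a biotin-tagged antibody raised against NOTCH3 rather than NOTCH3 protein; score merges spot fluorescence near 667 nm with spot signal to noise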
[3] = probe aNOTCH2 binding on compound microarray – biochemical, small-molecule microarray, 635/667 nm fluorescence, primary screen (AID 1121); conditions: higher = more signal;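 note: score merges feature fluorescence read at 667 nm with its signal to noise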
[4] = biological target: Carbonic anhydrase 2 (Homo sapiens) (UniProt P00918); test: compounds binding carbonic anhydrase 2 – biochemical, small-molecule microarray, Alexa647-labelled CAII, profiling panel (AID 1122); conditions: CAII-A647 binding fluorescence, higher = more signal
[5] = COS7 lysate on small-molecule microarray, probe aHis, 635 nm (AID 1123); conditions: COS7 cell lysate, fluorescence, higher = more signal;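 note: z-score combines 667nm fluorescence intensity with signal-to-noise per printed compound spot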
[6] = probe aLAP1 signal on lysate-treated microarray – cell lysate, small-molecule microarray, COS7 lysate, primary screen (AID 1124); conditions: probe aLAP1, fluorescence, higher = more signal;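 note: lysate comes from COS7 cells expressing LAP1 and is applied at 0.3 µg/mL; score merges spot fluorescence near 667 nm with signal-to-noise over triplicate slides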
Sam68 (KHDRBS1) = test: compounds binding KHDRBS1 protein – biochemical, small-molecule microarray, 635 nm fluorescence, primary screen (AID 1125); conditions: higher = more signal;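 note: score merges 667 nm channel intensity with signal to noise over triplicate slides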
[7] = test system: Chordin-like protein 2 (CHRDL2); test: compounds binding chordin-like 2 – biochemical, small-molecule microarray, 635 nm fluorescence, primary screen (AID 1126); conditions: fluorescence 635 nm, higher = more signal;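 note: printed compound slides probed with Chrdl2 protein at 4 µg/mL for 1 h at 4 C; score merges 667 nm emission intensity with signal to noise over three replicate slides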
[8] = biological target: Concanavalin-A (Canavalia ensiformis) (UniProt P02866); test: compounds binding concanavalin A lectin – biochemical, small-molecule microarray, Alexa647 label, 635 nm, artefact control for SMM control protein annotation, primary screen (AID 1127); conditions: ConA-A647 binding fluorescence, higher = more signal;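 note: z combines 667 nm emission intensity with signal-to-noise across three replicate slides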
[9] = compounds binding Alexa647 anti-His antibody – biochemical, small-molecule microarray, 635 nm fluorescence, artefact control for SMM control protein annotation, primary screen (AID 1128); conditions: higher = more signal;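 note: score merges feature fluorescence with signal-to-noise for each printed compound spot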
[10] = test system: Human papillomavirus type 1a E7 protein (residues 1-88); test: HPV1a E7 small-molecule binders, primary screen, biochemical, small-molecule microarray, residues 1-88, 635 nm (AID 1129); conditions: small-molecule microarray binding, fluorescence 635 nm; higher = more signal
[11] = biological target: Focal adhesion kinase 1 (Homo sapiens) (UniProt Q05397); test: PTK2 protein binding on printed compound slides – biochemical, small-molecule microarray, 635/667 nm fluorescence, BSA, DTT, primary screen (AID 1130); conditions: 635 nm fluorescence, higher = more signal;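 note: composite of spot emission at 667 nm and signal to noise over triplicate slides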
[12] = test system: Fibrinogen (Alexa647-labelled); test: Alexa647-fibrinogen binding to printed small molecules – biochemical, small-molecule microarray, 635/667 nm fluorescence, artefact control for SMM control-protein annotation, profiling panel (AID 1131); conditions: fibrinogen-A647 binding fluorescence, higher = more signal;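 note: z-score merges 667 nm fluorescence with per-spot signal-to-noise over triplicate slides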
[13] = biological target: Follistatin (Homo sapiens) (UniProt P19883); test: FST protein binding to printed compounds – biochemical, small-molecule microarray, 635/667 nm fluorescence, primary screen (AID 1132); conditions: 635 nm fluorescence, higher = more signal
[14] = biological target: Fibroblast growth factor 2 (Homo sapiens) (UniProt P09038); test: basic fibroblast growth factor binding to printed compounds – biochemical, small-molecule microarray, 635/667 nm fluorescence, primary screen (AID 1133); conditions: FGF2, fluorescence 635/667, higher = more signal
[15] = JC-1 mitochondrial potential readout, lung cancer cells – cell-based, A549, JC-1 fluorescence, basal, 24 h, 100 nL, profiling panel (AID 1138); conditions: higher = more signal;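 note: A549 lung adenocarcinoma cells under basal conditions with no added stimulus; test concentration not given here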
Lefty1 = Lefty1 protein binding to printed compounds – biochemical, small-molecule microarray, 635/667 nm fluorescence, primary screen (AID 1139); conditions: fluorescence 635/667, higher = more signal
[16] = test system: wheat germ agglutinin (Triticum aestivum), Alexa647-labelled; test: Alexa647-WGA lectin binding to printed small molecules – biochemical, small-molecule microarray, 635/667 nm fluorescence, artefact control for SMM control-protein annotation, profiling panel (AID 1140); conditions: WGA-A647 binding, 635 nm fluorescence, higher = more signal;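 note: score merges 667 nm feature emission with signal to noise over triplicate slides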
[17] = biological target: Luciferin 4-monooxygenase (Photinus pyralis) (UniProt P08659); test: inhibition of purified Photinus pyralis luciferase – biochemical, luminescence, purified enzyme, 2006 set, primary screen (AID 1141); conditions: purified firefly luciferase, SteadyGlo luminescence, 30 min; higher = more signal, called active from +8 up or from −8 down;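 note: cell-free assay with purified firefly luciferase at 100 ng per well in PBS; test concentration not given here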
Luciferin 4-monooxygenase (Photinus pyralis), sequence (P08659 whole entry, looked up): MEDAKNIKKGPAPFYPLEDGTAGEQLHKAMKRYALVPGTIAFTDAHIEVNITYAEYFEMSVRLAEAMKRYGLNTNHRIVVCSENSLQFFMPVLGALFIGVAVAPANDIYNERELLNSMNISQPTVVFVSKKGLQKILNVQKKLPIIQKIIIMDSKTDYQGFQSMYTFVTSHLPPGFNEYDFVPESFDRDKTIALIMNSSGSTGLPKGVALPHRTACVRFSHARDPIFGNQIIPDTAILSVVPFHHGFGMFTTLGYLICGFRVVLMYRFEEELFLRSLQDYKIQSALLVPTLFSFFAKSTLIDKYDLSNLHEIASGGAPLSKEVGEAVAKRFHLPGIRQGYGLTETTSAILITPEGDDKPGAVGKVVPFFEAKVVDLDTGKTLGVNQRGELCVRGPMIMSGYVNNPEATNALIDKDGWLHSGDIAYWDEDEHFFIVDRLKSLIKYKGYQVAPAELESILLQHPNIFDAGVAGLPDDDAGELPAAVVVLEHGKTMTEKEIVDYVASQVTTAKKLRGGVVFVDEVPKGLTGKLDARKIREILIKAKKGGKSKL

Focal adhesion kinase 1 (Homo sapiens), sequence (Q05397 whole entry, looked up): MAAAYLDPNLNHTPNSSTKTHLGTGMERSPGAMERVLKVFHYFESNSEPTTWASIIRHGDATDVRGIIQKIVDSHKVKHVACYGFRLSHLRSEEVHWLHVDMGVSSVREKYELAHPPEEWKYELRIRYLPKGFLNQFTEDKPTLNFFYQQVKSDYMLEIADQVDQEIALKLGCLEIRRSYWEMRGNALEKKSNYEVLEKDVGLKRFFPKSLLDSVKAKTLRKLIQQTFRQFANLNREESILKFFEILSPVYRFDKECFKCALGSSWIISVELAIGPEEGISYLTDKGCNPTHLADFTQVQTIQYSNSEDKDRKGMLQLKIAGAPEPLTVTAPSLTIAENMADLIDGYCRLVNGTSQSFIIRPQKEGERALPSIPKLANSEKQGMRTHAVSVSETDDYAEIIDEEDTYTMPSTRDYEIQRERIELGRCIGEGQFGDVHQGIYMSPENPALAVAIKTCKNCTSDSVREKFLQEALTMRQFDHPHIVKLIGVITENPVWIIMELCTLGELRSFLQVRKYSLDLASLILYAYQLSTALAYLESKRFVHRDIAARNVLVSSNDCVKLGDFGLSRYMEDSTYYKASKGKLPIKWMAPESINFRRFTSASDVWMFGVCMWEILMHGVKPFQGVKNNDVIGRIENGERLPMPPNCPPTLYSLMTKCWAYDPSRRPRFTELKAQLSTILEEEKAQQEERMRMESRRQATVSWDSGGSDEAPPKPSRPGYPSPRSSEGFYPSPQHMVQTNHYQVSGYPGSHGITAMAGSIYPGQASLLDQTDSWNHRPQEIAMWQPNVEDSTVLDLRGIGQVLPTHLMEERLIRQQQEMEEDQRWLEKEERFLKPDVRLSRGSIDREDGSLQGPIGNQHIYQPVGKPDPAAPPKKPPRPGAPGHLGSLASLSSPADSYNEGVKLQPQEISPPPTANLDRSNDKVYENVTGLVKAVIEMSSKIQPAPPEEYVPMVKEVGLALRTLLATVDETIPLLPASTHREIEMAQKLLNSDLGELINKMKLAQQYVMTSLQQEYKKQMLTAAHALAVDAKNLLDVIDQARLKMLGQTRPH
Fibroblast growth factor 2 (Homo sapiens), sequence (P09038 whole entry, looked up): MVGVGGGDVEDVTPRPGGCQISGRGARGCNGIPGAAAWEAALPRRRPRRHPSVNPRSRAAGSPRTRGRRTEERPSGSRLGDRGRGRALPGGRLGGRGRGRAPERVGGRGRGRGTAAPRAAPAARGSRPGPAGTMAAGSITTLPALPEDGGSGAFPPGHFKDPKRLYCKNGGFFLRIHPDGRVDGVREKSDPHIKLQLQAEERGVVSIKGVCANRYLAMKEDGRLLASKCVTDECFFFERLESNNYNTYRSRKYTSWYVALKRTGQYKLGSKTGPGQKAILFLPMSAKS
Follistatin (Homo sapiens), sequence (P19883 whole entry, looked up): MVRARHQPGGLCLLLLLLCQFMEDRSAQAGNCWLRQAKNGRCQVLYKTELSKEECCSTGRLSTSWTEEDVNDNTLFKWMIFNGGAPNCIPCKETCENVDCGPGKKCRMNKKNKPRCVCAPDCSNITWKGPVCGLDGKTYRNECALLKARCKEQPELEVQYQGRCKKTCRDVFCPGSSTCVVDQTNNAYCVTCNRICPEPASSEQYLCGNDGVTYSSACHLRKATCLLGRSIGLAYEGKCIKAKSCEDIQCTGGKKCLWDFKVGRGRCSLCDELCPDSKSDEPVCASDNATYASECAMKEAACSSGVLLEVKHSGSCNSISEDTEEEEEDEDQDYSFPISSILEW
Concanavalin-A (Canavalia ensiformis), sequence (P02866 whole entry, looked up): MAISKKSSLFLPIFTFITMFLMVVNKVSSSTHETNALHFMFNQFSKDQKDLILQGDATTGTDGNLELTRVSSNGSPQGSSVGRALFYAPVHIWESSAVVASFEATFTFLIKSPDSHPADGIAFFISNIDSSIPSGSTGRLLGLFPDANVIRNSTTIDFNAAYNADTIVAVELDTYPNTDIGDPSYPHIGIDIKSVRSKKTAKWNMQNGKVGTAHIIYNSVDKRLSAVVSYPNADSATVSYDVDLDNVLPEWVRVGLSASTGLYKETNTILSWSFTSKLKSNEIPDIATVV
Albumin (Bos taurus), sequence (P02769 whole entry, looked up): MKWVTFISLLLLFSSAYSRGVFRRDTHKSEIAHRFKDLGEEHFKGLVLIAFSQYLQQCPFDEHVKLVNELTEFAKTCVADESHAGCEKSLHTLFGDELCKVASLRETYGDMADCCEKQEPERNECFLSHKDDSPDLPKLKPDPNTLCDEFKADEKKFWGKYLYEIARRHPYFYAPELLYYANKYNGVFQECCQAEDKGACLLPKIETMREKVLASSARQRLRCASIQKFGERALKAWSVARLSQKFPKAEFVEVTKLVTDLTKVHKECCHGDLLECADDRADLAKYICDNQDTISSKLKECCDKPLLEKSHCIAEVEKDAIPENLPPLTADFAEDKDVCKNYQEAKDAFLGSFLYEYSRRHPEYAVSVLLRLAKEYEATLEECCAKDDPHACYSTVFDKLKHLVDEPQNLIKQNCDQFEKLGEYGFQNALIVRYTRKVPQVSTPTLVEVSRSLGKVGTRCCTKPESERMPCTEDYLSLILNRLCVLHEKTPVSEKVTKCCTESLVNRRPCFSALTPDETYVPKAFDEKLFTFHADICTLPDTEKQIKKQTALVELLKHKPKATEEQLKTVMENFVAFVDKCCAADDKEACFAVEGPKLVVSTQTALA

| Compound | composite z-score (Albumin (Bos taurus)) | composite Z-score [1] | composite z-score [2] | composite z-score [3] | composite z-score [4] | composite z-score [5] | composite z-score [6] | composite z-score (Sam68 (KHDRBS1)) | composite z-score [7] | composite z-score [8] | composite z-score [9] | composite z-score [10] | composite z-score [11] | composite z-score [12] | composite z-score [13] | composite z-score [14] | z-score [15] | composite z-score (Lefty1) | composite z-score [16] | z-score [17] |
| --- | --- | --- | --- | --- | --- | --- | --- | --- | --- | --- | --- | --- | --- | --- | --- | --- | --- | --- | --- | --- |
| Cc1ccc(N2C(=O)c3ccccc3[C@@H](C(=O)NCCCN(C)C)[C@@H]2c2ccc(CO)cc2)nc1 | -0.0424 | 0.403 (inactive) | -0.416 | -0.244 | -0.0786 | -0.515 | -0.225 | -0.292 | -0.283 | 0.375 | 2.06 | 0.232 | -0.736 | 0.442 | 0.115 | -0.189 | -0.0107 | -0.978 | -0.0618 | 0.775 (inactive) |
| CCCC[C@@H](O)C1=C(COc2ccccc2)C[C@H]2C(=O)N(Cc3ccccc3)C(=O)[C@H]2[C@H]1CO | 0.0031 | -0.861 (inactive) | -0.287 | -0.0795 | 0.099 | 0.523 | -0.523 | 0.426 | 0.228 | 0.395 | -0.412 | -0.0512 | -0.0235 | 0.832 | 0.269 | 0.275 | 0.85 | 0.634 | 0.371 | -1.25 (inactive) |
| C=CCC(OC(C)=O)[C@@H]1[C@@H](N(Cc2cc3ccccc3o2)C(=O)Cc2ccc(F)cc2)c2cc(OCCCO)ccc2N1C(=O)Cc1ccc2ccccc2c1 (stereo not given in full) | 0.533 | 0.242 (inactive) | -0.0311 | -0.104 | -0.208 | 0.615 | -0.0657 | -0.39 | -0.21 | 0.296 | -0.748 | -0.682 | -0.308 | 0.397 | 0.0648 | -0.408 | 1.75 | -0.0725 | -0.286 | -0.826 (inactive) |
| CC1=C2[C@@H](CCc3ccccc3)OB(O)C[C@@H]2[C@@H]2C(=O)N(C)C(=O)[C@@H]2C1 | 0.541 | 0.706 (inactive) | 0.248 | -0.138 | 0.422 | 0.0513 | 0.76 | 0.453 | 0.723 | 0.245 | -0.463 | 0.591 | 0.0327 | 0.762 | 0.587 | 0.509 | -0.0475 | 0.617 | 0.344 | 0.143 (inactive) |
